According to PubChem BioAssay AID1845 (The Scripps Research Institute Molecular Screening Center, 2009):
Out of some 290,000 compounds screened, about 490 (0.17%) were called active. For the sample, actives were picked, then their nearest neighbours and some compounds at random. A number with no mark means an inactive call. No stated cut-off is given here; in the data, active means inhibition above about 37%; inactive means the rest.

test: DNA intercalator displacement agents – biochemical, FID fluorescence, artefact control for HCV NS3 helicase inhibitor project, primary screen (AID 1845); conditions: DNA fluorescent intercalator displacement, at 7.9 µM, hits give high values;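 further: 0% = vehicle and 100% = reference compound; higher means more ethidium bromide displaced from hairpin DNA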

Question: With `CCOC(=O)C1(Cc2ccc(Cl)cc2)CCN(C(C)CCn2cccn2)CC1` (stereo not given) as the molecule, how does the inhibition read?
Answer: The inhibition was 37.1% (active).

Question: With `CN1CCN(c2cc(N3CCNCC3)ccc2[N+](=O)[O-])CC1` as the molecule, how does the inhibition read?
Answer: Its inhibition is 14.7%.

Question: Which inhibition does the source give for `COc1cccc(-c2nc3ccc(N4CCN(C)CC4)cc3[nH]2)c1` here?
Answer: Its inhibition is 40.7% (active).

Question: With `Cc1nc2ccc(N3CCN(C)CC3)cc2nc1C` as the molecule, how does the inhibition read?
Answer: The inhibition was 7.94%.

Question: For `O=C(Cc1ccc(Cl)cc1)NCCN1CCN(C(=O)Cc2ccc(Cl)cc2)CC1`, which inhibition is on record?
Answer: The inhibition was -26%.

Question: For `Cn1c(C(=O)N2CCC(C(=O)N3CCC4(CC3)OCCO4)CC2)cc2sccc21`, which inhibition is on record?
Answer: Its inhibition is -30.4%.

Question: With `O=C(C1CC(=O)N(C2CCCC2)C1)N1CCC2(CC1)OCCO2` (stereo not given) as the molecule, how does the inhibition read?
Answer: Its inhibition is -1.99%.

Question: Which inhibition does the source give for `c1ccc(C2NCc3ccccc3-n3cccc32)cc1` (stereo not given) here?
Answer: The inhibition was 9.21%.

Question: Which inhibition does the source give for `CCOC(=O)C1(CCc2ccccc2)CCN(Cc2ccco2)CC1` here?
Answer: The inhibition was 5.09%.

Question: With `Cn1c(O)c(C(=Nc2ccc(F)cc2)c2ccccc2)c(=O)n(C)c1=O` as the molecule, how does the inhibition read?
Answer: Its inhibition is 1.2%.
